In ChEMBL document CHEMBL3988442, “University of Dundee, Small-Polar-MMV Screening Library” (2021) one finds Percent Effect data, which are given here for 20 molecules.

This assay has as its target AMP-activated protein kinase, AMPK (Homo sapiens) (UniProt P54646+O43741+P54619+Q9UGJ0+Q9Y478+Q13131+Q9UGI9). As to the kind of experiment: AMP-dependent Kinase enzyme assay. An in vitro enzyme assay that detects ADP turnover that is directly proportional to AMPK activity. This uses naive AMPK that is activated during the assay with MK-8722. It counts as functional. The arrangement: scale not given: direction of the effect not stated beside the values. The note with it: 30 µM.
For the molecule `Cc1ccc(CNCc2nccn2C)c(OCC2CC2)c1`, the Percent Effect is 3.02%. Then `C[C@H](N)C(=O)N1CCC(c2[nH]ncc2-c2ccccc2)CC1`, with -8.96%. In the case of `Cc1ccc(OCc2occc2C(=O)N2CC[C@H](CO)[C@@H](O)C2)cc1` it was 14.2%.

Turning to `c1cc(N2CCC(CN3CCOCC3)CC2)c2sccc2n1`, the Percent Effect is 2.28%.

On to `Fc1ccc(OCCCNC2=NCCCN2)cc1`, for which the Percent Effect stood at 0.73%.

As for `CCC(=O)Nc1cccc(OCC(=O)N2C[C@H]3CC[C@H]2C3)c1`, the Percent Effect was -10.8%.

Consider `O=S(=O)(c1cn[nH]c1)N1CCC(O)(CN2CCC(F)(F)CC2)C1` (stereo not given), for which the Percent Effect stood at 9.16%. In the case of `Cn1cc(C(=O)NCCc2ccc(OC3CCCC3)cc2)ccc1=O` it was 0.292%. In the case of `NC(=O)[C@@H]1Cc2ccccc2CN1CCC(=O)N1CCOCC1` it was -7.78%; in that of `FC(F)(F)c1csc(N2CCN(Cc3ccccn3)CC2)n1`, 7.24%.

`CCCOc1cc(CNC(=O)Nc2ccccn2)ccn1`: the Percent Effect is 7.59%. In the case of `CN(Cc1noc(C2CC2)n1)C1CCN(CCn2cccn2)C1` (stereo not given) it was 5.76%; in that of `Cc1sc(Oc2ccccc2Cl)nc1C(=O)O`, 10.7%. With `COc1cccc(-n2cc(CN(C)Cc3ccnc(C(C)C)n3)cn2)c1`, the Percent Effect is -12.4%. In the case of `O=C(NC1CCCC1)N1C[C@H]2CN(c3ccccn3)C[C@@]2(C(=O)O)C1`, the Percent Effect came to 3.09%.

Turning to `NC(=O)COc1ccc(CN2CCC3(CC2)[C@H](O)C[C@@H]3O)cc1Cl`, the Percent Effect turned out to be 8.11%. Consider `Cc1ncsc1CCC(=O)N(C)Cc1nc2ccccc2n1C`, for which the Percent Effect is 0.381%. Turning to `Cc1nnsc1CN1CC[C@@](O)(C2CCC2)[C@H](C)C1`, the Percent Effect is -5.82%. In the case of `Cn1cc(CN2CCS(=O)(=O)C(C)(C)C2)cn1` it was 5.13%; in that of `O=C1CCC(C(=O)N2CCC(Cn3cc(C4CCCC4)nn3)CC2)=NN1`, -8.82%.
